# Reference: PubChem BioAssay (NCATS)
# Results filed as inconclusive are left out. Where a call stands in place of a potency, no number is given. Activity calls are given as the source filed them. Calls come from the whole dose curve; as a rule, active = well fitted inhibition curve with a large enough effect; inconclusive = small, poorly fitted or top-dose-only effect; inactive = no such curve, though single readings can be large or run the other way.
# Molecular target: N-terminal Xaa-Pro-Lys N-methyltransferase 1 (Homo sapiens) (UniProt Q9BV86)
# Sequence (Q9BV86 whole entry, looked up): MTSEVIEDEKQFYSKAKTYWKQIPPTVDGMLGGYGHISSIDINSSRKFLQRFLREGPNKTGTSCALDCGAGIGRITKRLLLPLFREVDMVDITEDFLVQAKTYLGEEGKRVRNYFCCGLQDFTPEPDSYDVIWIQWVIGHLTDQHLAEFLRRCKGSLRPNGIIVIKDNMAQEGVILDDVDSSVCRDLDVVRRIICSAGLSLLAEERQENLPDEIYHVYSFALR
# Assay: qHTS Assay for Inhibitors of N-terminal methyltransferase 1 (NTMT1): LOPAC validation of the NTMT1 SAHH-coupled ThioGlo3 Assay (AID 1347143);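 note: SAH from peptide methylation measured as thiol fluorescence via SAHH coupling and ThioGlo3; nearly all actives have a fitted effect of over 70% in size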
# Details: recombinant NTMT1, SAHH-coupled ThioGlo3 fluorescence; series mostly up to 114 µM
# Outline: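 Inhibition of NTMT1 methylation of peptide SPKRIA is followed by converting SAH with SAHH and labelling the released thiol with ThioGlo3. Plates are read at 340/450nm before and 30 min after reagent addition, both at room temperature.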
# Potency is the fitted concentration of half-maximal effect.
row,SMILES,Potency
1,NS(=O)(=O)c1cccc2c1c([N+](=O)[O-])cc1nc(O)c(O)nc12,50.1 µM (active)
2,CCCCCCCCCCCCCCCCCCOC[C@H](COP(=O)([O-])OCC[N+](C)(C)C)OC,inactive
3,CCCCOC(=O)NS(=O)(=O)c1sc(CC(C)C)cc1-c1ccc(Cn2c(CC)nc3c(C)cc(C)nc32)cc1,inactive
4,C=C1C(=O)O[C@@H]2[C@H]3O[C@]3(C)CCC=C(C)CC[C@@H]12,inactive
5,O=C(O)Cc1c[nH]c2ccc(O)cc12,56.2 µM (active)
6,c1ccc(CN2CCC3(CCCc4ccccc43)CC2)cc1,50.1 µM (active)
7,CC(O)C(O)[C@H]1CNc2nc(N)[nH]c(=O)c2N1 (some centres undefined),28.2 µM (active)
8,CCOC(=O)C12CC1/C(=N/O)c1ccccc1O2 (centres undefined),inactive
9,OC1(c2ccc(Cl)cc2)CCN(Cc2c[nH]c3ccccc23)CC1,inactive
10,CC(=O)O[C@H]1CC2(C)[C@@H](C[C@@H](O)[C@H]3[C@@]4(C)CC[C@@H](O)[C@@H](C)[C@@H]4CC[C@@]32C)C1=C(CCC=C(C)C)C(=O)O (some centres undefined),inactive
11,CC[n+]1c(/C=C/C=C2/N(C)c3ccccc3C2(C)C)sc2ccccc21,35.5 µM (active)
12,COc1ccccc1N1CCN(CCN(C(=O)c2ccc(F)cc2)c2ccccn2)CC1,inactive
13,NC/C=C\C(=O)O,inactive
14,Cc1ccc2c(c1)C(N1CCN(C)CC1)=Nc1cccnc1N2,inactive
15,N#C/C(=C\c1ccc(O)c(O)c1)C(=O)NCCCNC(=O)/C(C#N)=C/c1ccc(O)c(O)c1,39.8 µM (active)
16,COc1ccc(NC(=O)c2ccc(-c3ccc(-c4noc(C)n4)cc3C)cc2)cc1N1CCN(C)CC1,inactive

# Molecular target: Furin (Homo sapiens) (UniProt P09958)
# Sequence (P09958 whole entry, looked up): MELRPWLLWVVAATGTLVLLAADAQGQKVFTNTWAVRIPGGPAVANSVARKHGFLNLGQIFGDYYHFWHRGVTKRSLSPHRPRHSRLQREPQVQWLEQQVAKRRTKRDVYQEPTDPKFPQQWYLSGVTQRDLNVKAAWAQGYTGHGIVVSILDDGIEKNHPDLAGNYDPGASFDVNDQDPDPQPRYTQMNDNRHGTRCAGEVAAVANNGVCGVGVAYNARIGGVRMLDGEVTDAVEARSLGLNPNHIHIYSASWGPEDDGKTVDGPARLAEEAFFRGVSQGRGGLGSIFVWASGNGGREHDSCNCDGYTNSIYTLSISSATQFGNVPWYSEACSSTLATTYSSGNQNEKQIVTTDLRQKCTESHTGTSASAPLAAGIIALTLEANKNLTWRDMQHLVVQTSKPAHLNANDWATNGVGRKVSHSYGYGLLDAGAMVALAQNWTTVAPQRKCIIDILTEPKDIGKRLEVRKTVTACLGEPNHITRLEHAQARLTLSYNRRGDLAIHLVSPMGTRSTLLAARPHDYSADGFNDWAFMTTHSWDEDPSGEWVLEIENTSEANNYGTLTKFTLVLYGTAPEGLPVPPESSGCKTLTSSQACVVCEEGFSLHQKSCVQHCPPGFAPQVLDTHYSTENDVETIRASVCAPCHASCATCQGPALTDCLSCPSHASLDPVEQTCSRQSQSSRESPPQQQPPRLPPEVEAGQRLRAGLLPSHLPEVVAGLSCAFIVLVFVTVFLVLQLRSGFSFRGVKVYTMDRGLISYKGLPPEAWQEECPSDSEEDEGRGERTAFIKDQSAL
# Assay: Furin counterscreen qHTS for Zika virus inhibitors (AID 1347149); note: nearly all actives have a fitted effect of over 70% in size
# Details: furin enzymatic counterscreen, fluorogenic substrate; series mostly up to 57.5 µM
# Outline: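 Fluorogenic cleavage of BOC-RVRR-AMC (2 microM final, Km ~15 µM) was monitored (ex 340, em 450 nm) at 37C after 15 min RT preincubation of 5 nM furin with compounds in HEPES pH 7.0 buffer with CaCl2 and Triton X-100. Percent inhibition was fitted to a 4-parameter Hill curve.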
row,SMILES,Potency
1,Cn1c(=O)c2[nH]c(-c3ccc(S(=O)(=O)O)cc3)nc2n(C)c1=O,12.1 µM (active)
2,Cn1cc(C(F)(F)F)nc1-c1ccc(OCC(O)CNCCOc2ccc(O)c(C(N)=O)c2)cc1 (centres undefined),24.1 µM (active)
3,O=C1NC(=O)c2cc(Nc3ccccc3)c(Nc3ccccc3)cc21,inactive

# Tested on: Zika virus NS2B-NS3 protease (unlinked)
# Assay: Optimization of GU AMC qHTS for Zika virus inhibitors: Unlinked NS2B-NS3 protease assay (AID 1347151); note: nearly all actives have a fitted effect of over 80% in size
# Details: recombinant ZIKV NS2B-NS3 protease, fluorogenic AMC substrate; series mostly up to 52.5 µM
# Outline: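 Noncovalent complex of NS2B hydrophilic domain and NS3 protease domain, 25 nM final, in 10 mM Tris-HCl pH 8.0, 0.01% Tween 20. AMC fluorescence change over 15 min at room temperature was fitted to a 4-parameter Hill equation.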
row,SMILES,Potency
1,NC(=Nc1ccccc1)NC(=O)c1nc(Cl)c(N)nc1N,26.7 µM (active)
2,CC(C)(C)c1cc(/C=C(\C#N)C(N)=S)cc(C(C)(C)C)c1O,21.2 µM (active)
3,COc1cc(CC(=O)O)ccc1O,inactive
4,C[C@H](O)C(=O)C1=Nc2c(nc(N)[nH]c2=O)NC1,23.8 µM (active)
5,CC[C@@H]1Cc2cc(O)ccc2C2=C1c1ccc(O)cc1C[C@H]2CC,inactive
6,N[C@@H](CCC(=O)N[C@H](CSN=O)C(=O)NCC(=O)O)C(=O)O,inactive
7,O=C(O)CCC(=O)N1CCCC1C(=O)O (centres undefined),inactive
8,Cn1c(=O)c2[nH]c(-c3ccc(S(=O)(=O)O)cc3)nc2n(C)c1=O,inactive
9,Cn1cc(C(F)(F)F)nc1-c1ccc(OCC(O)CNCCOc2ccc(O)c(C(N)=O)c2)cc1 (centres undefined),26.7 µM (active)
10,COc1ccc2c(c1)CCC1C2CC[C@@]2(C)C1CC[C@@H]2NCCCCCCN1C(=O)C=CC1=O (some centres undefined),inactive
11,Nc1ccc(-c2nc3ccc(-c4nc5ccc(N)cc5[nH]4)cc3[nH]2)cc1,26.7 µM (active)
12,NS(=O)(=O)c1cccc2c1c([N+](=O)[O-])cc1nc(O)c(O)nc12,inactive
13,CCCCCCCCCCCCCCCCCCOC[C@H](COP(=O)([O-])OCC[N+](C)(C)C)OC,inactive
14,CCCCOC(=O)NS(=O)(=O)c1sc(CC(C)C)cc1-c1ccc(Cn2c(CC)nc3c(C)cc(C)nc32)cc1,inactive
15,C=C1C(=O)O[C@@H]2[C@H]3O[C@]3(C)CCC=C(C)CC[C@@H]12,inactive
16,c1ccc(CN2CCC3(CCCc4ccccc43)CC2)cc1,inactive
17,CCOC(=O)C12CC1/C(=N/O)c1ccccc1O2 (centres undefined),inactive
18,OC1(c2ccc(Cl)cc2)CCN(Cc2c[nH]c3ccccc23)CC1,inactive
19,CC(C)(C)c1ccc(/C=C/C(=O)Nc2ccc3c(c2)OCCO3)cc1,inactive
20,Nc1nc2c(cnn2CCc2ccccc2)c2nc(-c3ccco3)nn12,23.8 µM (active)
21,COc1ccccc1N1CCN(CCN(C(=O)c2ccc(F)cc2)c2ccccn2)CC1,inactive
22,NC/C=C\C(=O)O,inactive
23,Cc1ccc2c(c1)C(N1CCN(C)CC1)=Nc1cccnc1N2,inactive
24,N#C/C(=C\c1ccc(O)c(O)c1)C(=O)NCCCNC(=O)/C(C#N)=C/c1ccc(O)c(O)c1,0.597 µM (active)
25,COc1ccc(NC(=O)c2ccc(-c3ccc(-c4noc(C)n4)cc3C)cc2)cc1N1CCN(C)CC1,inactive
